This is a sample that favours compounds with a hit; in the whole collection about 21% have one here.
Gal4-VP16 FLuc = inhibits Gal4-VP16 luciferase reporter, ROR gamma counter-screen; Drosophila S2 Gal4-VP16 UAS-luciferase, luminescence, 20 h; Potency, µM (series often up to 53.6 µM), inactives show at the highest dose activity, negative = inhibition, actives largely listed as inhibitors; 310,000 compounds, 3.5% hits;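 further: Gal4-VP16 expression switched on by copper sulfate through the metallothionein promoter; potency means the concentration at half of the fitted maximal effect; nearly all actives have a fitted effect of over 50% in size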
RORg inh = inhibitors of mouse ROR gamma transcriptional activity; P51450; Drosophila S2 Gal4-RORgamma UAS-luciferase reporter, 20 h; Potency, µM (series often up to 53.6 µM), inactives show at the highest dose activity change, negative = inhibition, hits mostly inhibitors; 310,000 compounds, 5.4% hits; AID 2551; further: potency means the concentration at half of the fitted maximal effect; nearly all actives have a fitted effect of over 60% in size
Target sequence (P51450 whole entry, looked up, the tested form may be a part): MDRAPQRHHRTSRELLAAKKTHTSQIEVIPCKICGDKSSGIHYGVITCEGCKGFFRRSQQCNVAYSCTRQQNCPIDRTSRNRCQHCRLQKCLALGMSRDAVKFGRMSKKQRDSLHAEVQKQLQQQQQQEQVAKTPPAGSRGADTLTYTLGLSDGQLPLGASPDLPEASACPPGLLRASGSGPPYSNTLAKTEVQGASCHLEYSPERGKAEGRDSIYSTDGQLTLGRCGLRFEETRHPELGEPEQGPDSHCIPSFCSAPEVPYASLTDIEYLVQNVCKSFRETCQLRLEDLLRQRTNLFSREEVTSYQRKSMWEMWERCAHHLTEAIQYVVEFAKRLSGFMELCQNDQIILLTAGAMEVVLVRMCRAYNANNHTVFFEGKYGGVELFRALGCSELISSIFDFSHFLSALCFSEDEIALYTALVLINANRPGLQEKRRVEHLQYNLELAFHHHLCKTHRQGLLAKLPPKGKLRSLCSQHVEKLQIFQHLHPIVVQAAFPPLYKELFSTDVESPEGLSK
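Luciferase reporter read in Schneider cells carrying Gal4-RORγ (mouse) and UAS-Photinus luciferase; cells given compound 1 h before 700 uM copper sulfate induction, then incubated 20 h at ambient temperature.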
ELG1 DNA repair = ELG1-dependent DNA repair inhibition. HEK293T ELG1-luciferase reporter, luminescence, 16 h; DNA damage induced by 5-fluorouridine. Potency, µM (series often up to 46.1 µM), for inactives: at the highest dose activity change, negative = inhibition, most hits filed as inhibitors. 330,000 compounds, 2.3% hits. AID 504467; further: potency means the concentration at half of the fitted maximal effect; nearly all actives have a fitted effect of over 55% in size
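DMSO vehicle served as the neutral condition. Each well held 2,000 cells given 5-fluorouridine plus compound; after 16 hr at 37 °C/5% CO2, ONE-Glo was added and luciferase measured 30 min later.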
TDP1 cell noCPT = qHTS for Inhibitors of human tyrosyl-DNA phosphodiesterase 1 (TDP1): qHTS in cells in absence of CPT. Potency, µM (top dose mostly 46.2 µM), for inactives: top-dose activity change, negative = growth inhibition, hits mostly inhibitors. 420,000 compounds, 15% hits. DT40 Tdp1-/- hTDP1 cells, no CPT, ATP luminescence, 48 h. AID 686978, 2013; further: potency means the concentration at half of the fitted maximal effect; nearly all actives have a fitted effect of over 55% in size
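Camptothecin absent (DMSO only). Human TDP1-complemented DT40 knockout cells, 400 cells/well, 37 °C for minimum 48 hr; ATP measured via CellTiter-Glo, 30 min dark incubation, luminescence.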
TDP1 cell CPT = growth inhibition of DT40 Tdp1-/-;hTDP1 cells with camptothecin (screen for TDP1 inhibitors). chicken DT40 Tdp1-/-;hTDP1 cells + 20 nM CPT, ATP luminescence, 48 h. Potency, µM (titrated, usually from 46.2 µM), for the others: top-dose activity change, negative = growth inhibition, most hits filed as inhibitors. 420,000 compounds, 12% hits; further: potency means the concentration at half of the fitted maximal effect; nearly all actives have a fitted effect of over 55% in size
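Chicken DT40 Tdp1-/- cells stably complemented with human TDP1 were seeded at 400 cells/well in medium containing 20 nM camptothecin, exposed to pin-transferred compounds, and grown at 37 °C for at least 48 hr. Viability was read as ATP luminescence.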
IL-1B inflam inh = blocks inflammasome-driven IL-1 beta release. THP-1 LPS/ATP IL-1B secretion, AlphaLISA, 16 h; hits give low values. activity change, % at 57.5 µM. 360,000 compounds, 4.7% hits; in the data active means activity change below about -50%; inconclusive means mostly about -30% to -49%
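THP-1 cells pretreated 1 hr with compounds (up to 57.5 uM final), then stimulated with LPS (250 ng/mL final) plus ATP (1.25 mM final); secreted IL-1B measured by AlphaLISA after 16 hr, decreased signal indicating inhibition.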
Active calls of the source: *; ? = inconclusive; · = no result shown; ! = not active in a repeat; [ ] = another dose, or the depositor's remark. Unless noted, the call rests on the fitted dose curve; in most records, active means well fitted curve in the direction sought with a large enough effect; inconclusive means small, poorly fitted or top-dose-only effect, or another doubt; inactive means no such curve, though single readings can be large; an effect the other way counts as inactive or inconclusive. On the % scale 0 is the no-effect control and ±100 the full control effect.

SMILES	Gal4-VP16 FLuc	RORg inh	ELG1 DNA repair	TDP1 cell noCPT	TDP1 cell CPT	IL-1B inflam inh
Cc1ccc(-c2nn(-c3ccc(F)cc3)cc2C(=O)N2CCN(C3CCS(=O)(=O)C3)CC2)cc1 (stereo not drawn)	·	·	18.4%	-26.1%	-11.6%	-10.1
COc1ccc(C2=CC(=O)C[C@H](c3ccc(OC)c(OC)c3)C2)cc1	·	·	?	18.4µM*	13µM*	-29.1
CCNc1ccccc(-c2ccc3ccccc3n2)c1=O	23.4%	9.3%	?	-20.3%	-22.5%	18.1
CCN(CC)c1ccc(/C=N/N(c2ccccc2)c2ccccc2)c(O)c1	?	?	-12.3%	?	?	-23.9
COc1cccc(CS(=O)(=O)c2nnnn2-c2ccccc2)c1	-28.0%	7.08µM*	·	·	·	·
Cc1ccc(NC(=O)CSc2nnc(-c3ccco3)o2)c(C)c1	5.2%	0.1%	-1.5%	0.2%	1.1%	0.9
COc1cc(CNC(=O)c2cnn(-c3ncc4c(n3)-c3ccccc3CC4)c2C)cc(OC)c1OC	·	·	·	-17.1%	-2.4%[9.04 µM]	·
O=C(CSc1nnc(-c2ccccc2O)o1)N1CCCCC1	-20.6%	-43.3%	?	-17.8%	1.5%	9.8
CCOc1ccccc1/C=N/n1c(COc2ccccc2)n[nH]c1=S	?	4.47µM*	14.3%	-11.8%	-14.1%	50.5
CCN(CC)c1ccc(/C=N/NC(=O)c2ccco2)cc1	?	14.1µM*	?	3.26µM*	?	30.0
O=C(c1ccccc1)C(CN1CCCCC1)c1ccccc1 (stereo not drawn)	·	·	·	2.06µM*	1.84µM*	-102.0*
COc1ccc(NC(=O)c2cc(C3CCCCN3C(=O)C3CC3)on2)c(C)c1 (stereo not drawn)	·	·	·	-23.6%	?	-12.5
COc1ccc(-c2c([C@H]3[C@H]4C=CC[C@@H](C)[C@@H]4C(=O)N3Cc3ccccc3)ccc3ccccc23)cc1	-14.2%	16.1%	?	10.3µM*	10.3µM*	-10.1
O=C(NC1CCCC1)c1ccc2c(c1)N(Cc1c(F)cccc1Cl)C(=O)c1ccccc1S2	·	·	·	16.4µM*	16.4µM*	·
O=C(NC(=S)N1CCN(Cc2ccccc2)CC1)c1ccco1	3.55µM*	0.891µM*	11.7%	-15.9%	-17.3%	27.4
OCc1nc2ccccc2n1/N=C/c1cccs1	-6.1%	-10.3%	10.3%	-23.6%	-0.7%	-10.4
CC(=O)Nc1cccc(OCc2ccc(S(=O)(=O)Cc3ccccc3)cc2)c1	-11.7%	18.2%	?	20.6µM*	?	16.4
COc1ccc(C(=O)NCc2nnc(SCC(=O)Nc3ccccc3)n2-c2ccc(F)cc2)cc1	·	·	·	-27.2%	-0.1%	·
Cc1cccc(-c2ocnc2C(=O)Nc2ncc(C)s2)c1	·	·	·	-20.1%	-15.2%	27.5
CCCCCC(=O)N(c1ccc(OCC)cc1)S(=O)(=O)c1ccc2c(c1)n(C)c(=O)n2C	·	·	·	16.4µM*	20.6µM*	·
COC(=O)c1c(NC(=O)c2cc(OC)c(OC)c(OC)c2Br)sc2c1CCC(C)C2 (stereo not drawn)	·	·	·	20.6µM*	?	·
Cc1ccc2c(=O)c3ccccc3n(CCCN)c2c1C	15.8µM*!	11.2µM*!	·	·	·	·
O/N=C(/C[n+]1cccc(Br)c1)c1ccc2ccccc2c1	·	·	·	12.6µM*	?	·
NC(=O)c1c(/N=C/c2cccnc2)sc2c1CCCC2	-8.7%	-12.2%	?	?	?	13.1
Cc1n[nH]c(=S)n1/N=C/c1ccccc1	?	?	?	-1.6%	-10.0%	28.6
SMILES	Gal4-VP16 FLuc	RORg inh	ELG1 DNA repair	TDP1 cell noCPT	TDP1 cell CPT	IL-1B inflam inh
Cc1cccc2c(SCC(=O)NCC3CCCO3)nc(-c3ccc(F)cc3)nc12 (stereo not drawn)	5.3%	-18.1%	-0.1%	-11.4%	-14.7%	0.0
O=C(COc1ccccc1)Nc1ccc(C(=O)OCc2cc(=O)n3nc(C4CC4)sc3n2)cc1	·	·	·	1.5%	-20.3%	·
CCCCn1c(Nc2ccccc2)nc2ccccc21	-4.2%	-30.5%	1.2%	-19.4%	-7.3%	-16.4
C[C@H](CO)N1C[C@H](C)[C@H](CN(C)C(=O)Cc2cccnc2)Oc2ncc(Br)cc2C1=O	·	·	·	2.9%	-3.1%	42.6
COCCCNc1c2c(nc3ccccc13)CCC2	·	·	·	?	?	33.3
O=C(NCCCCNC(=O)c1ccccc1Br)c1ccccc1Br	·	·	·	12.0%	6.0%	-8.0
Cc1c(C)c(C)c(CN2CCCC2)c(C)c1C	-3.5%	0.3%	0.0%	-22.7%	-4.5%	9.7
O=c1c2ccccc2sc2ccc(NCCCN3CCOCC3)cc12	·	·	·	23.1µM*	?	0.0
Cc1ccc2c(c1)C(=O)C(=O)N2Cc1ccc(OC(C)C)cc1	·	·	·	0.058µM*	0.0073µM*	·
CCCCn1c(N)c(N(CCOC)C(=O)CN(C)CC(=O)Nc2ccc(Cl)c(Cl)c2)c(=O)[nH]c1=O	·	·	-6.3%	?	18.4µM*	?
Cc1sc2nc(CN(CCc3ccccc3)C(=O)c3ccco3)[nH]c(=O)c2c1C	1.8%	-38.2%	?	-23.2%	?	41.8
ClC(/C=N/n1cnnc1)=C/c1ccccc1	24.0%	-17.8%	13.3%	1.84µM*	14.6µM*	-94.0*
CCN1C(=O)[C@@H]2[C@@H](c3ccc(SC4CCCCC4)c(OC)c3)N3CCCC[C@@]3(C(=O)OC)[C@@H]2C1=O	·	·	-12.8%	?	20.6µM*	?
COc1ccc(OCC(=O)N2c3ccccc3CC2C)c([N+](=O)[O-])c1 (stereo not drawn)	·	·	?	?	?	-13.5
CCOc1ccc(CCNC(=O)CN2C(=O)c3cccnc3Oc3ccc(Cl)cc32)cc1	-5.2%	1.0%	?	20.6µM*	?	-10.0
CCOC(=O)c1c(C)n(C)c2c(C)cc(O)c(OC(C)=O)c12	0.6%	-21.9%	7.5%	13µM*	9.2µM*	-10.0
